Measurements: PubChem BioAssay AID1159580 (chemical genetic matrix, 2015)
Among all 5,500 compounds or so, about 2,000 (36%) were called active. About 18% were inconclusive and are not listed. No stated cut-off is given here; in the data, active means normalized growth mostly below about 0.91 (no sharp cut-off); inconclusive means no clear call, values can overlap the other calls; inactive means mostly above about 0.92. This is one part of the list.

Test: chemical genetic growth profiling, strain panel (AID 1159580);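 further: tested at 20 µM; growth read once vehicle control cultures reached saturation at 30 °C; 1 = growth at the plate median or of vehicle wells; lower values mean less growth of the strain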
Conditions: S. cerevisiae deletion strains, growth OD

Measured: normalized growth

C[C@H](N)CN1CCc2ccc(Br)cc21
inactive: locus YAL040C, strain CLN3, hits give low values 0.979 | locus YCL061C, strain MRC1 (second series), hits give low values 0.992 | locus YDR150W, strain NUM1, hits give low values 1 | locus YDR363W, strain ESC2, hits give low values 1.01 | locus YER002W, strain NOP16, hits give low values 0.992 | locus YGR078C, strain PAC10, hits give low values 1.02 | locus YJR075W, strain HOC1, hits give low values 1 | locus YMR307W, strain GAS1, hits give low values 1 | locus YNL153C, strain GIM3, hits give low values 0.997 | locus YNL175C, strain NOP13, hits give low values 1.01 | locus YNL197C, strain WHI3, hits give low values 1.02 | locus YNL224C, strain SQS1, hits give low values 1.01 | locus YOR083W, strain WHI5 (second series), hits give low values 1 | locus YPL055C, strain LGE1, hits give low values 0.968
